Records with an inconclusive call do not appear. A call without a number means that no potency is given here. Unmarked numbers belong to inactive results. The source made the active and inactive calls. Calls come from the whole dose curve; as a rule, active = well fitted curve in the direction sought with a large enough effect; inconclusive = small, poorly fitted or top-dose-only effect, or another doubt; inactive = no such curve, though single readings can be large; an effect the other way counts as inactive or inconclusive.
Assays:
[1] = qHTS of pediatric cancer cell lines to identify multiple opportunities for drug repurposing: Primary screen for Saos-2 cells (AID 1347097); note: nearly all actives have a fitted effect of over 40% in size; note: potency is the fitted concentration of half-maximal effect
Procedure, shortened: (§1)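 ATP-based luminescence (CellTiter-Glo) quantifies viability after a 48-hour exposure. Compounds are dosed across 8 or 11 final concentrations; DMSO and 2.3 µM bortezomib serve as controls.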

[2] = qHTS of pediatric cancer cell lines to identify multiple opportunities for drug repurposing: Primary screen for SK-N-SH cells (AID 1347098); note: nearly all actives have a fitted effect of over 65% in size; note: potency is the fitted concentration of half-maximal effect
Procedure, shortened: (§2)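 Cells (500-1,000/well) rested 5 h, then received compounds for 48 h; metabolically active cells were measured by CellTiter-Glo luminescence. Final concentrations spanned up to 46 µM (MIPE, 11-point) or 0.59 nM-46 µM (NPC, 8-point) in primary screens, 11-point in follow-ups.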

[3] = qHTS of pediatric cancer cell lines to identify multiple opportunities for drug repurposing: Primary screen for NB1643 cells (AID 1347099); note: nearly all actives have a fitted effect of over 50% in size; note: potency is the fitted concentration of half-maximal effect
Procedure, shortened: as §1

[4] = qHTS of pediatric cancer cell lines to identify multiple opportunities for drug repurposing: Primary screen for LAN-5 cells (AID 1347100); note: potency is the fitted concentration of half-maximal effect
Procedure, shortened: (§3)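 Viability after 48 h compound treatment at 37C, 500-1,000 cells/well, read as ATP luminescence with CellTiter-Glo. Primary screens used 11-point (MIPE, 0.78 nM-46 µM) or 8-point (NPC, 0.59 nM-46 µM) final concentrations; follow-up screens used 11-point dilutions.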

[5] = qHTS of pediatric cancer cell lines to identify multiple opportunities for drug repurposing: Primary screen for BT-12 cells (AID 1347101); note: nearly all actives have a fitted effect of over 25% in size; note: potency is the fitted concentration of half-maximal effect
Procedure, shortened: as §2

[6] = qHTS of pediatric cancer cell lines to identify multiple opportunities for drug repurposing: Primary screen for Rh18 cells (AID 1347102); note: nearly all actives have a fitted effect of over 65% in size; note: potency is the fitted concentration of half-maximal effect
Procedure, shortened: as §3

[7] = qHTS of pediatric cancer cell lines to identify multiple opportunities for drug repurposing: Primary screen for OHS-50 cells (AID 1347103); note: nearly all actives have a fitted effect of over 40% in size; note: potency is the fitted concentration of half-maximal effect
Procedure, shortened: as §2

[8] = qHTS of pediatric cancer cell lines to identify multiple opportunities for drug repurposing: Primary screen for RD cells (AID 1347104); note: nearly all actives have a fitted effect of over 55% in size
Procedure, shortened: as §1

[9] = qHTS of pediatric cancer cell lines to identify multiple opportunities for drug repurposing: Primary screen for MG 63 (6-TG R) cells (AID 1347105); note: nearly all actives have a fitted effect of over 50% in size; note: potency is the fitted concentration of half-maximal effect
Procedure, shortened: as §1

[10] = qHTS of pediatric cancer cell lines to identify multiple opportunities for drug repurposing: Primary screen for control Hh wild type fibroblast cells (AID 1347106); note: nearly all actives have a fitted effect of over 55% in size; note: potency is the fitted concentration of half-maximal effect
Procedure, shortened: as §3

[11] = qHTS of pediatric cancer cell lines to identify multiple opportunities for drug repurposing: Primary screen for Rh30 cells (AID 1347107); note: nearly all actives have a fitted effect of over 75% in size; note: potency is the fitted concentration of half-maximal effect
Procedure, shortened: as §3

[12] = qHTS of pediatric cancer cell lines to identify multiple opportunities for drug repurposing: Confirmatory screen for NB1643 cells (AID 1347109); note: potency is the fitted concentration of half-maximal effect; nearly all actives have a fitted effect of over 45% in size
Procedure, shortened: as §3

[13] = qHTS of pediatric cancer cell lines to identify multiple opportunities for drug repurposing: Confirmatory screen for A673 cells (AID 1347110); conditions: A673 Ewing sarcoma cell viability; note: potency is the fitted concentration of half-maximal effect; nearly all actives have a fitted effect of over 65% in size
Procedure, shortened: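 Cells plated at 500-1,000/well were treated five hours later with multi-point dilutions up to 46 µM final. After two days, CellTiter-Glo was added and luminescence read.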

[14] = qHTS of pediatric cancer cell lines to identify multiple opportunities for drug repurposing: Confirmatory screen for SK-N-MC cells (AID 1347111); conditions: SK-N-MC cell viability;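 note: potency is the fitted concentration of half-maximal effect; cells exposed to compound for 48 h before the readout; nearly all actives have a fitted effect of over 70% in size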
Procedure, shortened: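 SK-N-MC cells at 500-1,000 cells/well in growth media were pre-incubated 5 h, then exposed to compounds at 11-point dilutions for 48 h at 37 degrees C, 5% CO2. Viability was read as CellTiter-Glo luminescence.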

[15] = qHTS of pediatric cancer cell lines to identify multiple opportunities for drug repurposing: Confirmatory screen for LAN-5 cells (AID 1347113); note: potency is the fitted concentration of half-maximal effect; nearly all actives have a fitted effect of over 65% in size
Procedure, shortened: as §3

[16] = qHTS of pediatric cancer cell lines to identify multiple opportunities for drug repurposing: Confirmatory screen for DAOY cells (AID 1347114)
Procedure, shortened: (§4)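 Viability measured as metabolically active cells via CellTiter-Glo luminescence following 48 hours of compound exposure, 11-point dilutions in confirmatory testing. 500-1,000 cells/well plated 5 hours before dosing; controls were DMSO and 2.3 µM bortezomib.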

[17] = qHTS of pediatric cancer cell lines to identify multiple opportunities for drug repurposing: Confirmatory screen for BT-12 cells (AID 1347112); note: potency is the fitted concentration of half-maximal effect; nearly all actives have a fitted effect of over 55% in size
Procedure, shortened: as §3

[18] = qHTS of pediatric cancer cell lines to identify multiple opportunities for drug repurposing: Confirmatory screen for NB-EBc1 cells (AID 1347115); note: potency is the fitted concentration of half-maximal effect; nearly all actives have a fitted effect of over 45% in size
Procedure, shortened: as §3

[19] = qHTS of pediatric cancer cell lines to identify multiple opportunities for drug repurposing: Confirmatory screen for SJ-GBM2 cells (AID 1347116); note: potency is the fitted concentration of half-maximal effect; nearly all actives have a fitted effect of over 60% in size
Procedure, shortened: as §4

[20] = qHTS of pediatric cancer cell lines to identify multiple opportunities for drug repurposing: Primary screen for Rh41 cells (AID 1347108);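 note: series mostly up to about 46 µM; luminescence drop marks cytotoxic hits; nearly all actives have a fitted effect of over 70% in size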
Procedure, shortened: as §1

Row | Compound | Potency [1] | Potency [2] | Potency [3] | Potency [4] | Potency [5] | Potency [6] | Potency [7] | Potency [8] | Potency [9] | Potency [10] | Potency [11] | Potency [12] | Potency [13] | Potency [14] | Potency [15] | Potency [16] | Potency [17] | Potency [18] | Potency [19] | Potency [20]
1 | CCCCCCCCCCCCCCCC(=O)OC(C)C | inactive | inactive | inactive | inactive | inactive | inactive | inactive | inactive | inactive | inactive | inactive |  |  |  |  |  |  |  |  | 
2 | N=C1N=C(N)c2cc3ccccc3cc21 | 24300 nM (active) | 25 µM (active) | 19.3 µM (active) | 24.3 µM (active) | 25.2 µM (active) | 48.6 µM (active) | 17.8 µM (active) |  | 24.3 µM (active) |  |  | 33.9 µM (active) | 38 µM (active) | 17 µM (active) | 38 µM (active) | 42.7 µM (active) |  |  |  | 
3 | COc1ccnc2c1CCCCC2S(=O)c1nc2ccccc2[nH]1 (stereo not given) | inactive | inactive | inactive | inactive | inactive | inactive | inactive |  | inactive | inactive | inactive |  |  |  |  |  |  |  |  | 
4 | CN(C)[C@@H]1C(=O)C(C(=O)NCN2CCCC2)=C(O)[C@@]2(O)C(=O)C3=C(O)c4c(O)cccc4[C@@](C)(O)C3C[C@@H]12 (stereo not given in full) | inactive | inactive | inactive | inactive | inactive | inactive | inactive | inactive | inactive | inactive | inactive |  |  |  |  |  |  |  |  | 
5 | CN(C)c1ccc(C(=C2C=CC(=[N+](C)C)C=C2)c2ccccc2)cc1 | 53.1 nM (active) | 1.09 µM (active) | 0.133 µM (active) |  | 0.174 µM (active) | 0.075 µM (active) | 0.0347 µM (active) |  | 0.106 µM (active) | 23.7 µM (active) | 473 nM (active) | 0.657 µM (active) | 0.293 µM (active) | 0.369 µM (active) | 0.737 µM (active) | 0.657 µM (active) | 1.85 µM (active) | 827 nM (active) | 1.31 µM (active) | 
6 | Cc1ccc(C(=O)c2ccc(CC(=O)O)n2C)cc1 | inactive |  | inactive | inactive | inactive | inactive | inactive | inactive | inactive | inactive | inactive |  |  |  |  |  |  |  |  | inactive
7 | O=C(O)/C=C\C(=O)O | inactive | inactive | inactive | inactive | inactive | inactive | inactive |  | inactive | inactive | inactive |  |  |  |  |  |  |  |  | 
8 | c1ccc2sc(SSc3nc4ccccc4s3)nc2c1 | inactive | inactive | inactive | inactive | inactive | inactive | inactive | inactive | inactive |  | inactive |  |  |  |  |  |  |  |  | inactive
9 | Nc1ccc(C(=O)O)c(O)c1 | inactive |  | inactive | inactive | inactive | inactive | inactive | inactive | inactive | inactive | inactive |  |  |  |  |  |  |  |  | 
10 | CN1CC(=O)N/C1=N/C(=O)Nc1cccc(Cl)c1 | inactive |  | inactive | inactive | inactive | inactive | inactive | inactive | inactive | inactive | inactive |  |  |  |  |  |  |  |  | 
11 | COC(=O)Nc1nc2ccc(C(=O)C3CC3)cc2[nH]1 | 841 nM (active) |  |  | 0.841 µM (active) | 2.19 µM (active) | inactive | 1.1 µM (active) |  |  | inactive | inactive |  | 1.31 µM (active) | 1.04 µM (active) |  |  | 16.5 µM (active) |  |  | 
12 | Cc1c(N)c(=O)n(-c2ccccc2)n1C | inactive |  | inactive | inactive | inactive | inactive | inactive |  | inactive | inactive | inactive |  |  |  |  |  |  |  |  | inactive
13 | O=C(/C=C/c1ccccc1)NCCO | inactive |  | inactive | inactive | inactive | inactive | inactive | inactive | inactive | inactive | inactive |  |  |  |  |  |  |  |  | inactive
14 | C=CCCCCCCCCC(=O)O | inactive |  | inactive | inactive | inactive | inactive | inactive |  | inactive | inactive | inactive |  |  |  |  |  |  |  |  | inactive
15 | CCC1C(=O)OCC1Cc1cncn1C (stereo not given) | inactive |  | inactive | inactive | inactive | inactive | inactive |  | inactive | inactive | inactive |  |  |  |  |  |  |  |  | inactive
16 | O=C1CN(/N=C/c2ccc([N+](=O)[O-])o2)C(=O)N1 | inactive |  | inactive | inactive |  | inactive | inactive | inactive |  | inactive | inactive |  |  |  |  |  |  |  |  | 
17 | Nc1c(CC(=O)O)cccc1C(=O)c1ccc(Br)cc1 | inactive |  | inactive | inactive | inactive | inactive | inactive |  | inactive | inactive | inactive |  |  |  |  |  |  |  |  | inactive
18 | Clc1ccccc1-c1nc(-c2ccncc2)no1 | inactive |  | inactive | inactive |  | inactive |  |  | inactive | inactive | inactive |  |  |  |  |  |  |  |  | 
19 | CNC(=O)c1c(I)c(NC(=O)CCCCC(=O)Nc2c(I)c(C(=O)O)c(I)c(C(=O)NC)c2I)c(I)c(C(=O)O)c1I | inactive |  | inactive | inactive | inactive | inactive | inactive |  | inactive | inactive | inactive |  |  |  |  |  |  |  |  | inactive

— PubChem BioAssay (NCATS)
